KCNQ2 enhance – potentiators of rat KCNQ2 potassium channel; CHO-K1 KCNQ2, FluxOR thallium flux fluorescence; stronger effect = higher value; AID 2239, 2010; 310,000 compounds, 0.54% hits; Potassium voltage-gated channel subfamily KQT member 2 (Rattus norvegicus), O88943; B-score at 10 µM;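 active = fluorescence ratio B-score at least 3 SD of library B-scores, with initial fluorescence B-score within 3 of them, cut at about 5.3 in these data; same plate scores as AID 2156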;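 note: B-score of peak minus minimum over baseline fluorescence ratio after K+ and Tl+ stimulus; positive B-score means potentiation of KCNQ2 with more thallium influx and brighter signal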
KCNQ2 block – rat KCNQ2 potassium channel inhibitors, primary screen, cell-based, CHO-K1, FluxOR thallium flux, B-score; Potassium voltage-gated channel subfamily KQT member 2 (Rattus norvegicus), O88943; 310,000 compounds, 1.1% hits; B-score at 10 µM; 20 min; stronger effect = lower value;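 active = fluorescence ratio B-score at most minus 3 library SDs, with starting brightness B-score within 2 library SDs, cut at about -5.5 in these data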
KCNQ2 block conf – rat KCNQ2 potassium channel inhibitors, confirmation, cell-based, thallium flux; shares compounds with KCNQ2 block; KCNQ2-expressing cells, inhibition; stronger effect = lower value; activity change, negative = inhibition, % at 10 µM; 1,000 compounds, 57% hits; AID 493025, 2011
KCNQ1 spec – human KCNQ1 channel inhibition, counter-screen for KCNQ2 inhibitor project, cell-based, FluxOR thallium flux. shares compounds with KCNQ2 block. KCNQ1-expressing cells, FluxOR thallium flux fluorescence; stronger effect = lower value. activity change, negative = inhibition, % at 10 µM. 1,000 compounds, 15% hits. AID 493026, 2011;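 active = activity change at least 3 SD of negative controls below their mean in both duplicate wells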;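 note: CHO cells stably transfected with KCNQ1 and depolarized by potassium stimulus; peak minus minimum fluorescence over baseline after thallium addition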
Target sequence (P51787 whole entry, looked up): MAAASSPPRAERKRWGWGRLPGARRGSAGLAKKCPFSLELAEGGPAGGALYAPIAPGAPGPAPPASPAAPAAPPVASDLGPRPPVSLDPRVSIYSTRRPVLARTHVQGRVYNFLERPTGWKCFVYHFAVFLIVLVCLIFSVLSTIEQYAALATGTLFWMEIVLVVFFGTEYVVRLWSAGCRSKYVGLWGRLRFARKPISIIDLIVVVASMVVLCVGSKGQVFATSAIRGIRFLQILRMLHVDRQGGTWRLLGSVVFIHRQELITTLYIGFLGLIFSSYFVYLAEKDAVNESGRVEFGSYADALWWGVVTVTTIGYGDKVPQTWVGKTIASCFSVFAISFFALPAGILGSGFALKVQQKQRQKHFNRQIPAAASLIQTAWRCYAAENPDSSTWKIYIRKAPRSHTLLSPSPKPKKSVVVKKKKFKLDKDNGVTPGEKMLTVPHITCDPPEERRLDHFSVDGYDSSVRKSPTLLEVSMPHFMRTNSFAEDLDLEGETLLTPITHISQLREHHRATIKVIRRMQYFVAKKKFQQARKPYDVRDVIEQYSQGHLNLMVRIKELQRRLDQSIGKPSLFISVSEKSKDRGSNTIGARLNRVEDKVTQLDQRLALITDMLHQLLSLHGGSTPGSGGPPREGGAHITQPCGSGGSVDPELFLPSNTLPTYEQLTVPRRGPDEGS
CHO Tl ctr – thallium flux change in parental CHO cells, counter-screen for KCNQ2 inhibitor project; stronger effect = lower value; activity change, % at 10 µM; 1,000 compounds, 14% hits; shares compounds with KCNQ2 block
KCNQ2 inh confirm – rat KCNQ2 channel inhibitors, confirmation, cell-based, automated patch clamp, single concentration; shares compounds with KCNQ2 block; KCNQ2-expressing cells, automated patch clamp current; calls only at 10 µM; 550 compounds, 49% hits
Numbers stand for hits; - = inactive; . = no result shown; + = active, no number. Compounds with a hit are over-represented: about 1.6% of the library has one in this group of screens. Unless noted, the rule behind the calls is not given here.

SMILES	KCNQ2 enhance	KCNQ2 block	KCNQ2 block conf	KCNQ1 spec	CHO Tl ctr	others
Cc1ccc(O)c(C(=O)c2cnc3c(c2)COc2ccc(C)cc2-3)c1	-	-6.8	-	-	-
C=CCn1c(NCc2cc(C)ccc2O)nc2ccccc21	-	-7.1	-16%	-	-	KCNQ2 inh confirm=+
O=c1oc(-c2ccccc2)nc2c1C1(CCCCC1)Cc1ccccc1-2	-	-8.7	-	-	-
COC(=O)c1ccccc1S(=O)(=O)NNC(=O)Nc1ccccc1	.	-	.	.	.
CCOC(=O)c1c(-c2ccccc2)csc1NC(=O)C(C)NCc1ccco1 (stereo not given)	-	-7.2	-31%	-	-	KCNQ2 inh confirm=-
O=C(c1cc(F)c(F)cc1Cl)N1CCCc2ccccc21	.	-	.	.	.
CSCCC(NC(=O)c1ccccc1Br)C(=O)N1CCCCCCC1 (stereo not given)	-	-9.6	-29%	-	-	KCNQ2 inh confirm=+
Cc1cccc(-c2cc(C(=O)NCc3ccccn3)c3ccccc3n2)c1	.	-	.	.	.
CC(Sc1nnc(N)s1)C(=O)Nc1ccc2c(c1)OCCO2 (stereo not given)	-	-	.	.	.
Cc1ccc(-c2cc(C(=O)N3CCCc4ccccc43)c3ccccc3n2)cc1	-	-6.9	-	-	-
CCOC(=O)C1CC(c2ccccc2)=NNC1=O (stereo not given)	.	-	.	.	.
CCC(=O)c1cn(CC(=O)Nc2ccc(C)cc2C)c2ccccc12	-	-	.	.	.
COc1cccc(-c2nc(N3CCN(C)CC3)c3ccccc3n2)c1O	.	-	.	.	.
O=C(Cc1cccs1)NCCS(=O)(=O)N1CCN(c2ccccc2F)CC1	-	-	.	.	.
COc1ccc2cc(/C=C/C(=O)N3CCN(CC(=O)N4CCCCCC4)CC3)ccc2c1	-	-	.	.	.
O=C(NCCN1CCN(C(=O)c2ccc(F)cc2)CC1)c1ccc(F)cc1	-	-	.	.	.
COc1ccc(Oc2ccc(C(F)(F)F)cc2NC(=O)c2ccc(F)cc2)cc1	.	-	.	.	.
COc1ccc(CCC(=O)N2CCN(c3ccccc3)CC2)cc1OC	-	-	.	.	.
CC(=O)O[C@H]1CC(C)(C)C(=C=C/C(C)=C/C=C/C(C)=C/C=C/C=C(C)/C=C/C=C(\C)C(=O)C[C@@]23O[C@]2(C)C[C@@H](O)CC3(C)C)[C@](C)(O)C1	.	-	.	.	.
COC(=O)C1C(O)=C(C(C)=Nc2cccc3ccccc23)C(=O)CC1(C)C (stereo not given)	.	-	.	.	.
CC(=O)c1ccc(NC(=O)CSc2nc(C3CC3)nc3ccccc23)cc1	-	-	.	.	.
CCC1CCCCN1C(=O)CCNS(=O)(=O)c1ccc2c(c1)oc(=O)n2C (stereo not given)	-	-	.	.	.
CSCCC(NC(=O)c1ccccc1Cl)C(=O)N1CCC1 (stereo not given)	-	-	.	.	.
COc1ccc(C(=O)NNC(=O)C(=O)Nc2ccc(C)c(Cl)c2)cc1	-	-	.	.	.
Cc1cccc(C2N=C(N)Nc3nc4ccccc4n32)c1 (stereo not given)	.	-	.	.	.
SMILES	KCNQ2 enhance	KCNQ2 block	KCNQ2 block conf	KCNQ1 spec	CHO Tl ctr	others
COc1ccc(NS(=O)(=O)c2cc(NC(=O)/C=C/c3ccccc3OC)ccc2N2CCCCC2)cc1	.	-	.	.	.
COc1cc(OC)c(OC)cc1/C=N/NC(=O)CCc1c(C)n[nH]c1C	-	-	.	.	.
O/N=C/c1ccc(OCc2ccccc2)c(Br)c1	.	-	.	.	.
COc1ccc(-n2nc(C(C)=O)c(=O)[nH]c2=O)cc1	.	-	.	.	.
Cc1ccccc1NC(=O)C1C2CCCCC21 (stereo not given)	.	-	.	.	.
O=C(N/N=C/c1ccc([N+](=O)[O-])cc1)c1cccnc1	.	-	.	.	.
Cc1ccc(-c2cc(C(=O)N3CC(C)OC(C)C3)c3ccccc3n2)o1 (stereo not given)	-	-11	-33%	-	-	KCNQ2 inh confirm=+
COc1ccc2[nH]c3c(NCCC4=CCCCC4)ncnc3c2c1	-	-9.09	-	-	-
COc1ccc(C(=O)NCc2nnc(SCC(=O)Nc3cc(C)on3)o2)cc1OC	.	-	.	.	.
CC(=O)Nc1ccc(N2C(C(C)=O)=NN(c3ccccc3)C2c2cccs2)cc1 (stereo not given)	-	-	.	.	.
O=C(NCC(c1ccco1)N1CCc2ccccc2C1)c1ccc(Br)cc1 (stereo not given)	-	-9.7	-37%	-	-	KCNQ2 inh confirm=+
CN(CCOc1ccccc1)S(=O)(=O)c1ccc2oc3ccccc3c2c1	-	-7.8	-16.5%	-	-	KCNQ2 inh confirm=-
COc1ccccc1CN1CC(C(=O)NCc2cc(F)cc(C(F)(F)F)c2)CCC1=O (stereo not given)	-	-	.	.	.
CCN1CCN(C(=O)CS(=O)Cc2nc(-c3cccc(C)c3)oc2C)CC1 (stereo not given)	.	-	.	.	.
O=[N+]([O-])c1ccc(Cl)c(/C=N/N2CCN(Cc3ccccc3Cl)CC2)c1	-	-7.2	-	-	-
COc1cccc(OC)c1C(=O)Nn1c(-c2cccs2)nc2ccccc2c1=O	-	-9.2	-	-	-
C=CCNc1cc(N2CCCC2)ccc1[N+](=O)[O-]	.	-	.	.	.
Cn1ncc(Cl)c1C(=O)N1CCN(S(=O)(=O)c2ccc(Cl)s2)CC1	.	-	.	.	.
O=C(/C=C/c1ccccc1)NCc1ccc2c(c1)OCO2	-	-	.	.	.
CSc1ccc(NC(=O)C(C)N2CCN(C)CC2)cc1 (stereo not given)	.	-	.	.	.
Cc1cc(-c2ccc(C(C)C)c(S(=O)(=O)N3CCC(C)CC3)c2)on1	-	-8.4	-16%	-	-	KCNQ2 inh confirm=-
Cc1nc(NC(=O)C2CCCC2)sc1Cc1ccc2c(c1)OCO2	-	-	.	.	.
CN(c1ccccc1)S(=O)(=O)c1cccc(NC(=O)c2ccc3ncsc3c2)c1	-	-7.4	-	-	-
CC1CCN(c2ccccc2NC(=O)c2ccc(F)cc2)CC1	-	-9.3	-17%	-	-	KCNQ2 inh confirm=-
Cc1nc2sc3c(c2c(=O)[nH]1)CCCCC3	.	-	.	.	.
SMILES	KCNQ2 enhance	KCNQ2 block	KCNQ2 block conf	KCNQ1 spec	CHO Tl ctr	others
Cc1ccc(C(=O)NNC(=O)c2ccc3ncccc3c2)cc1	-	-	.	.	.
CCN(CC)CCNC(=O)c1ccc(NC(=O)c2cn(-c3ccccc3)nc2-c2cccs2)cc1	-	-12	-42%	-50%	-37%	KCNQ2 inh confirm=+
CCCCC(O)(CCCC)C(=O)NN(C(=O)OC)c1ccccc1	.	-	.	.	.
O=C(COc1ccc(Cl)cc1Cl)N(c1ccccn1)C1CCCCC1	-	-6.92	-35.0%	-	-	KCNQ2 inh confirm=+
CCN(CC)CCSc1nnc2c3ccccc3n(CCc3ccccc3)c2n1	.	-	.	.	.
O=C(Nc1ccncc1)Nc1cccc(F)c1	.	-	.	.	.
COc1cc(NC(=O)c2cc3cccc(OC)c3o2)cc(C(=O)Nc2cccc(C(F)(F)F)c2)c1	-	-7.6	-	-	-
CN(CC(=O)Nc1c(Cl)cccc1Cl)C(=O)C1=COCCO1	-	-	.	.	.

From PubChem
